This is a sample that favours compounds with a hit; in the whole collection about 3.2% have one here.
ERb coact inh: inhibitors of ERβ-SRC1 coactivator interaction, primary screen, biochemical, TR-FRET, ERβ LBD, SRC-1 peptide. Estrogen receptor beta (Homo sapiens), Q92731. inhibition, % at 25.6 µM. 86,000 compounds, 1.3% hits. TR-FRET ER-beta LBD / SRC1-Cy5 peptide binding; receptor agonist-loaded with 1 µM estradiol. AID 633, 2007;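 active = compounds whose percent inhibition of the receptor-coactivator binding signal exceeds about 50% in the single-dose screen, limit read from the data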;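 also: 0% = receptor plus peptide wells without compound and 100% = peptide-only wells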
FAK blocker: FAK kinase inhibitors, primary screen, biochemical | AID 727, 2007 | 97,000 compounds, 0.84% hits | inhibition, %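 (tested at 7 µM)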 | Focal adhesion kinase 1 (Homo sapiens), Q05397 | biochemical FAK kinase activity assay; in the data active = inhibition above about 19%;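 also: 0% = DMSO and 100% = reference compound high control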
ERa coact inh: ERα–SRC-1 coactivator interaction inhibitors, primary screen, biochemical, TR-FRET, ERα LBD, estradiol-bound; inhibition, % at 25.6 µM; TR-FRET ER-alpha LBD / SRC-1 peptide; 86,000 compounds, 1.7% hits; Estrogen receptor (Homo sapiens), P03372; in the data active = inhibition above about 50%;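 also: 0% = receptor plus peptide control and 100% = peptide only without receptor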
Target sequence (P03372 whole entry, looked up, the tested form may be a part): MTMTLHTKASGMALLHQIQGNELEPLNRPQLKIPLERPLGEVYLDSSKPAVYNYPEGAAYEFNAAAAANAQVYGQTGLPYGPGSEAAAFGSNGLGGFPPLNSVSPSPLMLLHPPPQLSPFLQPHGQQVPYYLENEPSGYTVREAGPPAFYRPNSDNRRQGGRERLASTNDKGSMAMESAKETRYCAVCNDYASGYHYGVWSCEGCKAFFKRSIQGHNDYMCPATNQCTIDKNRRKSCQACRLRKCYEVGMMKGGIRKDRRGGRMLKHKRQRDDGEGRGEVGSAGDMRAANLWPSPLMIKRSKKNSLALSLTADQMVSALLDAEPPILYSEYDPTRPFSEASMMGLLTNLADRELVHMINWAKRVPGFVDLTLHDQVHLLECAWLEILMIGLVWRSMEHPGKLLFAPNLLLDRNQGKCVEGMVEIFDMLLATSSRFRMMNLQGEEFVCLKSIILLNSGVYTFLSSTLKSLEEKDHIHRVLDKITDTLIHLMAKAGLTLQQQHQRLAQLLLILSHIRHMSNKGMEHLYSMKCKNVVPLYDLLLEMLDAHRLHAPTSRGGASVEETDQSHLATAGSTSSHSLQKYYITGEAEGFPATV
ERa SRC1 pot: enhancers of ERα–SRC-1 coactivator binding, primary screen, biochemical, TR-FRET, ERα LBD, low estradiol; Estrogen receptor (Homo sapiens), P03372; TR-FRET ERalpha-LBD/SRC-Cy5 coactivator binding, 2 h; 100 = basal binding, no effect; 86,000 compounds, 1.3% hits; coactivator binding (% of control), % at 25.6 µM; in the data active = activity above about 200%;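 also: binding measured in presence of low estradiol as agonist stimulus; 0% = peptide alone without receptor and 100% = receptor with peptide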
* marks the source's active call; other numbers are inactive results; [ ] = remark or other dose.

How did O=C(NCc1ccc(F)cc1)c1noc2c1CCCC2 do in these assays?
ERb coact inh: -10.8; FAK blocker: 0.3; ERa coact inh: -9.1; ERa SRC1 pot: 118.3

What do the screens show for `CC(=O)c1c(C)[nH]c(C(=O)OCC(=O)N2CCc3ccccc32)c1C`?
ERb coact inh: 16.2; FAK blocker: 0.2; ERa coact inh: 12.3; ERa SRC1 pot: 229.0*

How did CCN(CC)c1ccc(C2NCC(c3ccc([N+](=O)[O-])cc3)O2)cc1 (configuration not stated) do in these assays?
ERb coact inh: -11.5; FAK blocker: -0.1; ERa coact inh: -11.2; ERa SRC1 pot: 103.2

What do the screens show for `CC(=O)Oc1ccc(N2C(=O)CCC2=O)cc1`?
ERb coact inh: 2.4; FAK blocker: 0.7; ERa coact inh: -1.4; ERa SRC1 pot: 97.8

Results for Cc1ccc2nc(-c3cccc(-c4nc5ccc(C)cc5o4)n3)oc2c1 ?
ERb coact inh: 12.1; ERa coact inh: 7.0; ERa SRC1 pot: 248.2*[fluorescence artefact?]

How did COc1cccc(NC(=O)N(C2CCCCC2)C(C)c2cccs2)c1 (configuration not stated) do in these assays?
ERb coact inh: -7.5; FAK blocker: -1.7; ERa coact inh: -9.7; ERa SRC1 pot: 105.6

Results for CCN1CCN(C(=O)c2cc3c(=O)oc4ccc(C)cc4c3s2)CC1 ?
ERb coact inh: -1.2; ERa coact inh: -0.4; ERa SRC1 pot: 118.1

How did Cc1csc(NC(=O)C2COc3ccccc3O2)n1 (configuration not stated) do in these assays?
ERb coact inh: 1.4; FAK blocker: 2.0; ERa coact inh: -9.2; ERa SRC1 pot: 98.9

How did O=C(Nc1cc(Cl)ccc1Cl)C1CC(=O)N(c2ccc(Br)cc2)C1 (configuration not stated) do in these assays?
ERb coact inh: -5.5; FAK blocker: 1.6; ERa coact inh: -2.5; ERa SRC1 pot: 116.4

How did COc1cc(NC(=O)CSc2nnc(-c3ccncc3)n2C2CCCCC2)ccc1NC(=O)c1ccco1 do in these assays?
FAK blocker: -2.1

Results for Cc1cccc(NC(=O)c2sc3nc(-c4ccc(F)cc4)cn3c2C)n1 ?
ERb coact inh: -14.6; FAK blocker: -76.0; ERa coact inh: -10.1; ERa SRC1 pot: 839.4*[fluorescence artefact?]

Results for CCCn1c(NC(=O)c2cccc(S(=O)(=O)N3CCCC3)c2)nc2ccccc21 ?
ERb coact inh: 6.0; ERa coact inh: 3.7; ERa SRC1 pot: 96.0

Results for Cc1sc2ncnc(SCC(=O)NC(=O)NCc3ccco3)c2c1C ?
ERb coact inh: 80.8*[fluorescence artefact?]; FAK blocker: 9.9; ERa coact inh: 72.8*; ERa SRC1 pot: 85.4

Results for CCCCc1nc2sc3c(SCC(=O)NCc4ccco4)ncnc3c2c2c1CCC2 ?
ERb coact inh: 42.6; FAK blocker: -62.1; ERa coact inh: 34.4; ERa SRC1 pot: 575.5*[fluorescence artefact?]

Results for O=C(Nc1ccc(-c2noc(-c3cccs3)n2)cc1)c1cccnc1 ?
ERb coact inh: 2.0; FAK blocker: -1.3; ERa coact inh: -17.0; ERa SRC1 pot: 363.5*

What do the screens show for `Cc1ccc(/C=c2\sc3nc(-c4cccnc4)nn3c2=O)cc1`?
ERb coact inh: 47.5; FAK blocker: -2.0; ERa coact inh: 68.8*[fluorescence artefact?]; ERa SRC1 pot: 61.2

What do the screens show for `CCOc1ccc(S(=O)(=O)NN)cc1`?
FAK blocker: 1.4

How did CCC(C)Sc1nc(O)c(Cc2ccccc2)c(=O)[nH]1 (configuration not stated) do in these assays?
ERb coact inh: 14.2; FAK blocker: -5.2; ERa coact inh: 0.5; ERa SRC1 pot: 83.8

How did Cc1ccc(-c2csc3ncnc(OCC(=O)NC(=O)NCc4ccco4)c23)cc1 do in these assays?
ERb coact inh: 37.8; ERa coact inh: 56.4*[fluorescence artefact?]; ERa SRC1 pot: 68.5

What do the screens show for `CCOC(=O)c1c(C)oc2ccc(NS(=O)(=O)c3ccc4c5c(cccc35)C(=O)N4)cc12`?
ERb coact inh: 65.2*[fluorescence artefact?]; FAK blocker: 10.0; ERa coact inh: 66.6*[fluorescence artefact?]; ERa SRC1 pot: 52.3

What do the screens show for `COc1ccccc1OC1=NS(=O)(=O)c2ccccc21`?
ERb coact inh: 3.3; FAK blocker: 3.8; ERa coact inh: 77.8*[fluorescence artefact?]; ERa SRC1 pot: 15.8

How did O=C(NCc1ccco1)c1c2c(nc3ccccc13)CCC2 do in these assays?
ERb coact inh: 92.0*[fluorescence artefact?]; ERa coact inh: 93.3*[fluorescence artefact?]; ERa SRC1 pot: 20.6

Results for Cc1ccc2c(c1)c1c3n2CC(=C2C(=O)OC(C)(C)OC2=O)NC3CCC1 (configuration not stated) ?
ERb coact inh: 54.2*[fluorescence artefact?]; FAK blocker: 0.4; ERa coact inh: 43.6; ERa SRC1 pot: 82.2

What do the screens show for `Cc1nc(SCC(=O)NCc2ccco2)c2c(C)c(C)sc2n1`?
ERb coact inh: 2.0; FAK blocker: 4.4; ERa coact inh: 1.7; ERa SRC1 pot: 89.1

How did COc1ccc(N(C(=O)COc2ccccc2OC)S(=O)(=O)c2ccc(C)cc2)cc1 do in these assays?
FAK blocker: 2.8

How did Cc1ccc2oc(=O)c3cc(C(=O)NCc4ccco4)sc3c2c1 do in these assays?
ERb coact inh: 53.9*[fluorescence artefact?]; FAK blocker: 1.7; ERa coact inh: 67.5*[fluorescence artefact?]; ERa SRC1 pot: 112.5

Results for O=c1cc(-c2c(F)c(F)c(F)c(F)c2F)oc2c(F)c(F)c(F)c(F)c12 ?
ERb coact inh: 4.7; ERa coact inh: 3.2; ERa SRC1 pot: 114.3

Results for CCCCCCOC(=O)/C=C/c1c(C)[nH]c(=O)[nH]c1=O ?
FAK blocker: 0.4

What do the screens show for `O=C(CSc1ncnc2sc3c(c12)CCCC3)N1CCC(c2noc3ccc(F)cc23)CC1`?
ERb coact inh: 65.7*[fluorescence artefact?]; FAK blocker: 4.2; ERa coact inh: 28.9; ERa SRC1 pot: 354.9*[fluorescence artefact?]

How did CCn1c(SCC(=O)c2ccc(O)c(O)c2)nnc1-c1ccccc1OC do in these assays?
ERb coact inh: 53.9*; FAK blocker: -1.0; ERa coact inh: 21.6; ERa SRC1 pot: 78.3

What do the screens show for `CCCCCNC(=O)C1CC=CCC1C(=O)O` (configuration not stated)?
ERb coact inh: -2.4; FAK blocker: 0.2; ERa coact inh: -1.7; ERa SRC1 pot: 272.6*[fluorescence artefact?]

Results for COc1ccc(NC(=O)c2cn(-c3ccccc3)nc2-c2cc3ccccc3o2)cc1 ?
FAK blocker: -5.0

How did CSc1nc2ccc3nc(NC(=O)C4COc5ccccc5O4)sc3c2s1 (configuration not stated) do in these assays?
ERb coact inh: 11.8; FAK blocker: 4.2; ERa coact inh: 18.2; ERa SRC1 pot: 209.2*[fluorescence artefact?]

What do the screens show for `O=C(CSc1nnc(-c2ccccc2O)o1)N1CCc2ccccc2C1`?
ERb coact inh: 26.7; FAK blocker: -2.6; ERa coact inh: 23.0; ERa SRC1 pot: 239.2*[fluorescence artefact?]

What do the screens show for `O=C1C(Cl)=C(Nc2ccccc2O)C(=O)N1c1ccccc1`?
ERb coact inh: 22.8; FAK blocker: -0.8; ERa coact inh: 53.9*[fluorescence artefact?]; ERa SRC1 pot: 59.9

Compound activity (PubChem BioAssay)
